Pf growth 96h – P. falciparum growth inhibition at 96 hour, primary screen for plastid delayed-death inhibitors | P. falciparum luciferase reporter growth, 96 h | Potency, µM (titrated, usually from 28.7 µM), for inactives: at the highest dose activity change, negative = inhibition, actives largely listed as inhibitors | 6.9% of 320,000 active | AID 504834; also: potency is read from the fitted curve at half-maximal effect; % is scaled to controls: 0 for no effect and ±100 for the full control effect
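Readout is luminescence from an integrated firefly luciferase in P. falciparum. Red cells, 2% hematocrit and 0.05% parasitemia final, were cultured with compound through two parasite generations (96 hours) at 37 C, 5% CO2.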
Cycloheximide cs – counter-screen for Shiga toxin inhibitors: cycloheximide protein synthesis inhibition. cell reporter, cycloheximide protein synthesis inhibition counterscreen. max response, %. 12% of 300,000 active; in the data active = max response mostly above about 13%, no sharp cut-off; inactive = mostly below about 14%; also: read at 38.3 µM for the half of the compounds with a filed dose; 0% is about no effect
Shiga toxin inh – blocks Shiga toxin action in Vero cells. Vero cells, Shiga toxin protein synthesis inhibition reporter. inhibition, % at 38.7 µM. AID 2315. 9.2% of 290,000 active; in the data active = inhibition mostly above about 28%, no sharp cut-off; inactive = mostly below about 43%; also: 0% is about no effect
Pf growth 48h – inhibits P. falciparum growth in the first generation, 48 h. P. falciparum luciferase growth in erythrocytes, 48 h. Potency, µM (doses to about 28.7 µM), inactives show at the top dose activity change, negative = inhibition, hits mostly inhibitors. 5.9% of 310,000 active; also: potency is read from the fitted curve at half-maximal effect; % is scaled to controls: 0 for no effect and ±100 for the full control effect
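A one-generation exposure of luciferase-tagged malaria parasites in RPMI 1640/Albumax erythrocyte culture, 37 C and 5% CO2. Inhibition is inferred from decreased luminescence after adding detection reagent.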
SARS PLP yeast – SARS-CoV PLP inhibition in yeast; AID 485353; Potency, µM (titrated, usually from 32.9 µM), without a hit: at the highest dose activity, positive = growth rescue, most hits filed as activators; S. cerevisiae expressing SARS-CoV PLpro, growth rescue; 0.19% of 330,000 active; calls by dose curve; also: potency is read from the fitted curve at half-maximal effect; 0% is about no effect; nearly all actives have a fitted effect of over 55% in size
NS1 function inh – blocks influenza NS1 protein function | Potency, µM (titrated, usually from 46.1 µM), without a hit: at the highest dose activity, positive = more growth | 0.4% of 270,000 active; calls by dose curve; also: potency is read from the fitted curve at half-maximal effect; actives are rising curves; nearly all actives have a fitted effect of over 50% in size
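A cell-based growth assay was used: compounds that relieve NS1-induced slow growth of budding yeast raise OD600. Assay medium was yeast nitrogen base with ammonium sulphate and -URA supplement, pH 6.0, with 2% galactose.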
Starred values were filed as active, the others as inactive; u = inconclusive; x = no result shown. Only some compounds are listed: those with a hit (about 21% of all), similar ones and a draw of the others. Unless noted, calls follow the shape of the dose curve; as a rule, active = well fitted inhibition curve with a large enough effect; inconclusive = small, poorly fitted or top-dose-only effect, or another doubt; inactive = no such curve, though single readings can be large or run the other way.

SMILES | Pf growth 96h | Cycloheximide cs | Shiga toxin inh | Pf growth 48h | SARS PLP yeast | NS1 function inh
COc1cc(OC)cc(-c2nnc3n2N=C(c2ccccc2OC)CS3)c1 | x | -2.5 | -6.8 | x | x | x
CN(C(=O)c1ccc(S(=O)(=O)N2CCCC2)cc1)C1CCS(=O)(=O)C1 (configuration not stated) | 5.4% | x | x | 4.0% | -1.2% | x
CN(C)S(=O)(=O)c1cc(C(=O)NCCCn2ccc3ccccc32)ccc1Cl | 4.15µM* | -1.6 | -11.9 | x | -1.2% | 12.0%
O=C(COC(=O)CN1C(=O)C2CCCCC2C1=O)NNC(=O)c1ccc(Cl)cc1 (configuration not stated) | -0.3% | x | x | u | 2.3% | x
C/C(=N\NC(=O)c1c[nH]c2ccccc12)c1ccccn1 | u | 31.9* | 146.9* | u | -2.1% | x
CCOC(=O)c1c(N)n(C2CC(C)(C)NC(C)(C)C2)c2nc3ccccc3nc12 | 9.28µM* | -2.3 | -14.9 | 10.4µM* | -11.7% | -2.5%
O=C(NC1CCC(O)CC1)c1cccc2cccnc12 (configuration not stated) | -12.2% | -0.4 | -6.0 | 12.4% | 0.8% | 1.7%
CCOC(=O)c1c(CN(C)C)n(C)c2c(O)c(N=NC(N)=O)c3ccc(Br)cc3c12 | 4.3% | -0.7 | 22.0 | 0.415µM* | -0.3% | 0.0%
O=C(NCCCl)Nc1ccccc1OCCOc1ccccc1NC(=O)NCCCl | 2.08µM* | -4.5 | -9.0 | 2.08µM* | 1.0% | 2.7%
Cc1cc(C)c[n+](CC(=O)c2cc3ccccc3oc2=O)c1 | 12.1% | -6.1 | -15.3 | 7.5% | 2.2% | 18.4%
CCOC(=O)c1sc(=S)n(-c2cc(F)ccc2F)c1N | -10.5% | -4.6 | -21.0 | -13.5% | -0.8% | -49.2%
COCCn1cnc2c1c(=O)n(CC(=O)c1ccc3c(c1)OCCO3)c(=O)n2Cc1ccccc1 | -15.5% | 9.7* | 19.1 | -22.1% | -1.3% | u
CCOC(=O)c1ccc(S(=O)(=O)N2CCN(C3CCCC3)CC2)cc1 | 6.2% | -2.1 | -9.7 | 12.4% | -1.1% | 4.0%
O=C(NCCC(=O)N1CCCCC1)c1ccccc1Cl | 38.8% | 0.7 | 14.1 | 27.6% | -5.1% | 6.9%
C=CCN1C(=O)CSC1=Nc1cccc(O)c1 | x | -3.6 | -12.5 | 5.7% | -0.6% | 7.1%
CC(C)OCCCNC(=O)c1ccc(NS(C)(=O)=O)cc1 | 10.4µM* | 1.2 | -5.3 | -5.4% | 4.6% | -17.6%
CCOc1ccc(S(=O)(=O)n2cc(F)c(=O)[nH]c2=O)cc1 | 13.1µM* | 4.1 | -18.4 | u | -3.8% | -7.0%
CCN(CC)CCN=Cc1c(O)n(CCc2ccccc2)c(=O)[nH]c1=O | 29.4% | -1.6 | -10.2 | -11.7% | 14.1% | u
CCOC(=O)c1[nH]c2ccc(OCC)cc2c1NC(=O)CN1CCC2(CC1)OCCO2 | x | 9.0 | 13.2 | u | -0.3% | -19.2%
O=C(Nc1nc(-c2ccccn2)cs1)C12CC3CC(CC(O)(C3)C1)C2 | u | 33.5* | 90.7* | 328.4% | 4.0% | -3.5%
CCCSc1nc2c(cnn2-c2ccccc2)c(=O)n1N | 471.2% | 43.5* | 49.6* | -6.8% | -1.3% | -8.0%
CCCCN(c1ccccc1)S(=O)(=O)c1ccc2c(c1)CCN2C(=O)CCC(=O)O | 9.28µM* | -0.9 | 13.8 | u | -1.6% | -0.2%
CCCCCOC(=O)c1[nH]c2c(c1C)C(=O)CC(c1ccco1)C2 (configuration not stated) | 23.2% | 4.9 | -6.5 | 0.657µM* | -3.0% | -29.1%
O=C(Nc1cccnc1)c1ccc(S(=O)(=O)N2CCCCCC2)cc1 | u | -3.6 | -13.0 | x | 0.9% | -12.3%
C/C(=N\NC(=O)c1ccc(Cl)c(Cl)c1)c1cccc(NC(=O)C(C)C)c1 | 66.4% | 36.0 | 29.3 | 0.0% | -2.9% | -4.1%
COCCNC(=O)c1ccc(NS(C)(=O)=O)cc1 | x | 5.6 | -15.6 | 4.8% | 6.2% | 0.0%
Cc1ccc(-c2csc(NC(=O)c3ccccc3Cl)c2C(=O)O)cc1 | 40.3% | 23.5* | 39.5* | 15.3% | -1.3% | -1.4%

Assay outcomes deposited in PubChem by National Center for Advancing Translational Sciences (NCATS).
